Measured values taken from the supplement of paper PMC6411743.
± gives the standard deviation of the averaged measurements. The full data set covers some 5,400 targets. This sample favours those with the largest changes.

Compound: Nc1nc2c(ncn2[C@@H]2O[C@H](COP(=O)(O)OP(=O)(O)OP(=O)(O)O)[C@@H](O)[C@H]2O)c(=O)[nH]1 [guanosine triphosphate]
Assay: NP40-soluble protein abundance relative to vehicle (solubility fold change) (ratio); higher = more soluble protein in presence of GTP
Protocol: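 Solubility proteome profiling in Jurkat crude lysate. Lysate was treated with Mg-GTP (0.1-10 mM) for 10 min at room temperature and 3 min at 37 °C, then solubilised with 0.8% NP40 and benzonase, followed by ultracentrifugation. Proteins were quantified by TMT10 LC-MS/MS; the value is the NP40-soluble abundance relative to the NP40-processed vehicle, from 3 independent experiments.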

Sequence of UniProt Q9UKV8 (Q9UKV8 whole entry): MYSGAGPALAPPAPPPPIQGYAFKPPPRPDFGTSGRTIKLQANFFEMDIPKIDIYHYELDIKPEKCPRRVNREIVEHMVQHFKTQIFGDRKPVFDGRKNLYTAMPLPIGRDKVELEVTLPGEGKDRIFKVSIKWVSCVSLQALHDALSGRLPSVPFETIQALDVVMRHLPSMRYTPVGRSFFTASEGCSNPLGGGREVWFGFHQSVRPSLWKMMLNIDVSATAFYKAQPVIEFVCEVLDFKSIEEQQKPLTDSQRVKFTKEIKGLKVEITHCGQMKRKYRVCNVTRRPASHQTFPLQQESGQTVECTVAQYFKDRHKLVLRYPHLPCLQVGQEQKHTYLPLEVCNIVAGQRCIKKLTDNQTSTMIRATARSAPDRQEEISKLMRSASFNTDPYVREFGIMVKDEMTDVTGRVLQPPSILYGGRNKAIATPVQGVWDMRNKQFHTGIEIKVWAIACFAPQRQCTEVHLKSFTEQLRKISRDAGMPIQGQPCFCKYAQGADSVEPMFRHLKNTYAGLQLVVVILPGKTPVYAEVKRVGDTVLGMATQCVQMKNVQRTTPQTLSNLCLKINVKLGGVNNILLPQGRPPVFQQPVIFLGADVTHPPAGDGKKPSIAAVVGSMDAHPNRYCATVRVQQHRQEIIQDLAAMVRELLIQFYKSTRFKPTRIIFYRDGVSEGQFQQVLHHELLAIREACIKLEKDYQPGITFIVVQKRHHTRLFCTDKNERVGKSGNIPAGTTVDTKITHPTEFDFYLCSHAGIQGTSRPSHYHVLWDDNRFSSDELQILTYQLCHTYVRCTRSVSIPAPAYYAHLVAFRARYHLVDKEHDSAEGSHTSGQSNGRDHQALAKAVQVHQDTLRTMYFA
Sequence of UniProt Q9BVI0 (Q9BVI0 whole entry, one chain of several): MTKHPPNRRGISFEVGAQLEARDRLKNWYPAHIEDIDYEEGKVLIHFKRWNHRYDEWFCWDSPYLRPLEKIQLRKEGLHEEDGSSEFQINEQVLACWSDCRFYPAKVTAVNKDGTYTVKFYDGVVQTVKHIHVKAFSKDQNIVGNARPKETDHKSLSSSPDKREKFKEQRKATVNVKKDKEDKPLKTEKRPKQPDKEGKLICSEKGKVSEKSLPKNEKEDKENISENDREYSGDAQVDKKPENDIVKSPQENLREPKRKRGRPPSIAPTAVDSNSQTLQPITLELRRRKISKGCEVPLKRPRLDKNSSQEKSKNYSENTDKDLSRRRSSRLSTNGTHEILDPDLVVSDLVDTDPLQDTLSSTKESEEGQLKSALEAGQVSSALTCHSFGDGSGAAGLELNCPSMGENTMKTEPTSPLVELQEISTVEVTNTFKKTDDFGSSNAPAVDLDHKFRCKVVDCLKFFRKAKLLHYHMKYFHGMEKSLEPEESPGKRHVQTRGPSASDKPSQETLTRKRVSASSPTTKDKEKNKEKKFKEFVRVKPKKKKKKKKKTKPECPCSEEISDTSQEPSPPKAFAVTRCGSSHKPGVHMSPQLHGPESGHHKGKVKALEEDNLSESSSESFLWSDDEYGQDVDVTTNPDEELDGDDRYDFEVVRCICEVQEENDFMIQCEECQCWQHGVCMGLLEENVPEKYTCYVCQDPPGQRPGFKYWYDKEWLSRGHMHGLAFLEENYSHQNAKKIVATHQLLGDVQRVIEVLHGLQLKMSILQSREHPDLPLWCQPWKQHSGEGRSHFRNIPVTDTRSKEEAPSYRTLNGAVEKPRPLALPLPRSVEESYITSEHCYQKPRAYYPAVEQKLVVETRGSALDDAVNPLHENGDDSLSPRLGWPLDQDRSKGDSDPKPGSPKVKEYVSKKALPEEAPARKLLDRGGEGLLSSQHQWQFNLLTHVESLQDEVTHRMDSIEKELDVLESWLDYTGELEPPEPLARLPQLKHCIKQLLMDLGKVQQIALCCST
Sequence of UniProt Q9UBS4 (Q9UBS4 whole entry): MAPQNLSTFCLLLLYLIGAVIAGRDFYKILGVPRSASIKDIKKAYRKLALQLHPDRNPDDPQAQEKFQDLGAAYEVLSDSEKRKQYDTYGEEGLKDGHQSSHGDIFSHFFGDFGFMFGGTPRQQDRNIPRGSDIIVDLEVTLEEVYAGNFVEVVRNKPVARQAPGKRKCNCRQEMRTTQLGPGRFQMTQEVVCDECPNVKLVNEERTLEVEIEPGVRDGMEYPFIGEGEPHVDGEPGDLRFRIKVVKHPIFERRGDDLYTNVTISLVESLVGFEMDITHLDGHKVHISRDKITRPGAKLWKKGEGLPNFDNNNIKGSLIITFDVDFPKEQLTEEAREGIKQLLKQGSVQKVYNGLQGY
Sequence of UniProt Q99707 (Q99707 whole entry): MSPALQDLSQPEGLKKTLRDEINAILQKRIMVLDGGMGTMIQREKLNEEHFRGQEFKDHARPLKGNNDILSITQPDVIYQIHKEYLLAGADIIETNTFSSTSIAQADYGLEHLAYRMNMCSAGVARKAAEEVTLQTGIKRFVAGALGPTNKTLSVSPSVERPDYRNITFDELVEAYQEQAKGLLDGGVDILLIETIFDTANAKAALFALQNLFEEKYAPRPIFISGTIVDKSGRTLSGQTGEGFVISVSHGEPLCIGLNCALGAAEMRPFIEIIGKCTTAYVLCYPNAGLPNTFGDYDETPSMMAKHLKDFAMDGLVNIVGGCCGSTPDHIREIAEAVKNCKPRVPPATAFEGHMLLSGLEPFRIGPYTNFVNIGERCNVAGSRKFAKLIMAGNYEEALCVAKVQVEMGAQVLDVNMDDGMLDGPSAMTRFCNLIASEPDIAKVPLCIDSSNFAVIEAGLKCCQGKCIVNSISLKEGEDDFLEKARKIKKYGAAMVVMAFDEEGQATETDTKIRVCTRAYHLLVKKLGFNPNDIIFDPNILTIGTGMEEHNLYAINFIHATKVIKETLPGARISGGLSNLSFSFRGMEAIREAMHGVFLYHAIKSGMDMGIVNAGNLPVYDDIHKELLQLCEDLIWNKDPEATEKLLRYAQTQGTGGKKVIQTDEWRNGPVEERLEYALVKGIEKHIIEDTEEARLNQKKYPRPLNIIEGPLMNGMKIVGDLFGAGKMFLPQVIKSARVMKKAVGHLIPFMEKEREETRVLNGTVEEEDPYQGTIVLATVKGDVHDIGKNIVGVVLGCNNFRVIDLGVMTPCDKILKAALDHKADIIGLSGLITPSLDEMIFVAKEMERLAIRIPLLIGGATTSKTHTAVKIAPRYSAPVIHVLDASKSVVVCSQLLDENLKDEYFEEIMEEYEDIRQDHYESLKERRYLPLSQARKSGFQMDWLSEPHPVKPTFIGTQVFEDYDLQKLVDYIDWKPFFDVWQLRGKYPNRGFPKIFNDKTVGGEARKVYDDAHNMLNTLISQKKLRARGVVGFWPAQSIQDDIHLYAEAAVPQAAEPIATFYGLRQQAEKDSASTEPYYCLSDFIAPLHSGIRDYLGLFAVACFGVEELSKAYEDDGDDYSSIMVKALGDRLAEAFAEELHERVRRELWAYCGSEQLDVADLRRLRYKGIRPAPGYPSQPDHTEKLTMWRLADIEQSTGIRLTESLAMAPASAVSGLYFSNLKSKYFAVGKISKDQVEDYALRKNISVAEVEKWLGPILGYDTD

Target	NP40-soluble protein abundance (concentration: 0.1mM)	NP40-soluble protein abundance (concentration: 0.5mM)	NP40-soluble protein abundance (concentration: 1mM)	NP40-soluble protein abundance (concentration: 2mM)	NP40-soluble protein abundance (concentration: 4mM)	NP40-soluble protein abundance (concentration: 6mM)	NP40-soluble protein abundance (concentration: 8mM)	NP40-soluble protein abundance (concentration: 10mM)
UniProt Q9BVI0|A0A0A0MT13|Q5JWZ0|Q5JXL1	1.11 ± 0.068	1.07 ± 0.12	1.19 ± 0.078	1.27 ± 0.057	1.52 ± 0.056	1.553 ± 0.012	1.77 ± 0.08	1.71 ± 0.071
UniProt Q9UKV8	1.08 ± 0.065	1.14 ± 0.053	1.06 ± 0.045	1.11 ± 0.053	1.1 ± 0.026	1.07 ± 0.078	1.07 ± 0.057	1.05 ± 0.061
VPS35 (UniProt Q96QK1)	1.03 ± 0.082	1.04 ± 0.093	0.913 ± 0.048	0.958 ± 0.13	0.929 ± 0.11	0.912 ± 0.086	0.833 ± 0.048	0.868 ± 0.093
UniProt Q99707|Q99707-2	0.997 ± 0.019	1.01 ± 0.062	0.987 ± 0.015	1.01 ± 0.033	0.973 ± 0.022	0.965 ± 0.0072	0.928 ± 0.023	0.927 ± 0.029
DNAJB11 (UniProt Q9UBS4)	1.01 ± 0.027	1.02 ± 0.048	1.03 ± 0.059	1 ± 0.048	1.01 ± 0.051	1.02 ± 0.046	1.005 ± 0.0044	0.982 ± 0.029
